# Source: PubChem BioAssay
# JMJD2A Tudor – blocks the human JMJD2A Tudor domain | O75164 | AlphaScreen JMJD2A-Tudor / H3K4me3 peptide binding | Potency, µM (top dose mostly 114 µM), inactives show at the top dose activity change, negative = inhibition, actives largely listed as inhibitors | 390,000 compounds, 4.4% hits | AID 504339; note: potency is the fitted concentration of half-maximal effect; % is set by controls: 0 for no effect and ±100 for the full control effect; nearly all actives have a fitted effect of over 50% in size
# BAZ2B block – inhibitors of human BAZ2B bromodomain; 360,000 compounds, 4.4% hits; AlphaScreen BAZ2B-H3K14Ac peptide displacement; Potency, µM (series often up to 114 µM), without a hit: top-dose activity change, negative = inhibition, actives largely listed as inhibitors; note: potency is the fitted concentration of half-maximal effect; % is set by controls: 0 for no effect and ±100 for the full control effect; nearly all actives have a fitted effect of over 60% in size
#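 Compounds, titrated to a top concentration of 110 uM, were incubated 30 min at room temperature with preformed BAZ2B/acetyl-K14 H3 peptide complex (50 nM each). Proximity signal was measured by AlphaScreen after 20 min with beads.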
# CtBP-E1A inh – inhibitors of CtBP/E1A interaction; AlphaScreen GST-E1A/His-CtBP binding, 1536-well; active compounds read low; activity change, % (concentration not given with the values); 340,000 compounds, 0.49% hits; AID 651724; in the data active = activity change below about -65%; inconclusive = mostly about -30% to -63%; note: % is set by controls: 0 for no effect and ±100 for the full control effect
#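 In 5 uL wells, 23 nL compound meets equimolar GST-E1A and His-CtBP (5X stock 125 nM each) for 2 h, 37 °C. Beads (5X, 50 ug/mL) then 1 h, 37 °C, dark.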
# HP1b chromo inh – blocks HP1-beta chromodomain binding to methylated histone tails | AlphaScreen HP1-beta / biotin-H3K9me3 peptide binding | Potency, µM (doses to about 114 µM), without a hit: at the top dose activity change, negative = inhibition, actives largely listed as inhibitors | 390,000 compounds, 0.56% hits | AID 540317; note: potency is the fitted concentration of half-maximal effect; nearly all actives have a fitted effect of over 70% in size
#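 AlphaScreen: HP1-beta (50 nM) preformed 30 min with biotin-H3(1-18)K9me3 peptide (50 nM) in PBS pH 7.4, 0.01% Tween-20. Compound added for 30 min at RT, then streptavidin donor/nickel chelate acceptor beads (10 ug/mL) for 30 min.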
# Six1-Eya2 inh – inhibitors of human Six1/Eya2 interaction; Q15475+O00167; 360,000 compounds, 0.56% hits; activity change, % (concentration not given with the values); AlphaScreen GST-Six1/His-Eya2 binding, biochemical; active compounds read low; in the data active = activity change below about -65%; inconclusive = mostly about -30% to -63%; note: % is set by controls: 0 for no effect and ±100 for the full control effect
#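 AlphaScreen luminescence read after one hour at 37 °C in darkness. Pin-transferred compounds met GST-Six1 and His-Eya2 protein (5X stock 250 nM/500 nM) plus glutathione donor and Ni-chelate acceptor beads (5X, 50 ug/mL).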
# G9a block – G9a (human) methyltransferase inhibition; Potency, µM (top dose mostly 102 µM), for the others: top-dose activity, negative = inhibition, most hits filed as inhibitors; G9a H3K9 monomethylation, AlphaScreen, 2 h; 350,000 compounds, 8.8% hits; Q96KQ7; AID 504332; note: potency is the fitted concentration of half-maximal effect; % is set by controls: 0 for no effect and ±100 for the full control effect; nearly all actives have a fitted effect of over 75% in size
# Target sequence (Q96KQ7 913-1193 limits assumed): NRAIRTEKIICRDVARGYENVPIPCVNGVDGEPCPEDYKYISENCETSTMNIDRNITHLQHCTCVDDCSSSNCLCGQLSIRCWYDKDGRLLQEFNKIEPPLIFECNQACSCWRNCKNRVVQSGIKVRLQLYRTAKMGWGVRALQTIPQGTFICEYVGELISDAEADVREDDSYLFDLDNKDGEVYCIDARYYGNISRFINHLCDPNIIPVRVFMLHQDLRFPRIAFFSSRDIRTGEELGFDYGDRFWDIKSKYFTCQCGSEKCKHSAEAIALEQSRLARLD
#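 Step 1: enzyme (final 20 nM) with compound, 15 min RT. Step 2: substrate peptide 500 nM and SAM 20 uM, 2 h RT. Step 3: anti-H3K9me1 antibody and AlphaScreen beads, 10 min, then plate read.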
# 12-hLO 8HQ R1 – 12-hLO (human) inhibition, 8HQ series round 1 | shares compounds with BAZ2B block | Potency, µM, hits mostly inhibitors | AID 2163 | 35 compounds, 60% hits | purified 12-hLO, cuvette UV 234 nm product formation;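 active = compounds that slowed 12-hLO product formation enough to yield a measured IC50 potency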
# JMJD2E inh-1 – blocks human JMJD2E demethylase activity | 130 compounds, 89% hits | shares compounds with BAZ2B block | JMJD2E demethylase, FDH-coupled NADH fluorescence | Potency, µM (titrated, usually from 57 µM), for the others: at the top dose activity, negative = inhibition, usual class: inhibitors | AID 493212
# ME-1 growth – reduces ME-1 leukemia cell proliferation; shares compounds with BAZ2B block; ME-1 cell proliferation, ATP luminescence, 48 h; Potency, µM (highest dose often 56.1 µM), without a hit: top-dose activity change, negative = inhibition, usual class: inhibitors; 140 compounds, 20% hits
# JMJD2E inh-2 – JMJD2E (human) demethylase inhibition, confirmation. shares compounds with JMJD2A Tudor. Potency, µM (series often up to 56.8 µM), without a hit: at the top dose activity change, negative = inhibition, usual class: inhibitors. Recombinant JMJD2E, FDH-coupled NADH fluorescence (FDH is formaldehyde dehydrogenase). 140 compounds, 93% hits
# FDH inh – FDH (Pseudomonas putida) inhibition counter-screen | shares compounds with JMJD2A Tudor | FDH enzyme assay, NADH fluorescence kinetic | Potency, µM (series often up to 56.7 µM), for the others: at the highest dose activity, negative = inhibition, most hits filed as inhibitors | 140 compounds, 10% hits | AID 2680
# Target sequence (P46154 whole entry, looked up): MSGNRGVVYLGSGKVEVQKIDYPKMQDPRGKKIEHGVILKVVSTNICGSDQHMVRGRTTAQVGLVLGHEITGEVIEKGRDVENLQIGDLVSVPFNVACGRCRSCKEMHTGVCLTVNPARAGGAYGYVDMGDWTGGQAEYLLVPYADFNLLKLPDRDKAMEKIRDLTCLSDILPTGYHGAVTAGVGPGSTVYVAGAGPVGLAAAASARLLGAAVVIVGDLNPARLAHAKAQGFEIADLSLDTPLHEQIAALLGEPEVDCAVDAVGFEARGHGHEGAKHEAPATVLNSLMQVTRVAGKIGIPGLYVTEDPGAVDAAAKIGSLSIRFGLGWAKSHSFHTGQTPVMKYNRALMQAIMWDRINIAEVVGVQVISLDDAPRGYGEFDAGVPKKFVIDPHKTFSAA
# JMJD2E MS inh – blocks demethylation by human JMJD2E in a MALDI-TOF-MS assay. AID 2688. shares compounds with JMJD2A Tudor. recombinant JMJD2E demethylation, MALDI-TOF-MS. Potency, µM, actives largely listed as inhibitors. 45 compounds, 90% hits;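 active = compounds whose IC50 for blocking JMJD2E demethylation is below 100 µM; inconclusive = dose dependent effect but IC50 above 100 µM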
# Active calls of the source: *; i = inactive; ? = inconclusive; · = no result given; [ ] = remark or other dose. Most compounds without a hit are left out; they make up all but 10% or so of the library. Unless noted, calls come from the whole dose curve; as a rule, active = well fitted curve in the direction sought with a large enough effect; inconclusive = small, poorly fitted or top-dose-only effect, or another doubt; inactive = no such curve, though single readings can be large; an effect the other way counts as inactive or inconclusive.
SMILES,JMJD2A Tudor,BAZ2B block,CtBP-E1A inh,HP1b chromo inh,Six1-Eya2 inh,G9a block,JMJD2E inh-1,JMJD2E inh-2,FDH inh,others
O=S(=O)(NCc1ccccc1)c1ccc(O)c2ncccc12,·,·,·,·,·,·,32µM*,23µM*,-36%,
C=CCN(CC=C)CCCOc1ccc(Br)cc1Cl,16%,-5%,6,74%,-1,22%,·,·,·,
Cc1ccc(NC(=O)CN2C(=O)c3cccnc3Oc3ccc(Cl)cc32)cc1,-10%,0%,·,28%,·,-30%[59 µM],·,·,·,
COc1ccccc1OC(C)C(=O)N1CCN(CCc2ccccn2)CC1 (stereo not given),-18%,-12%,·,25%,·,?,·,·,·,
Cc1cccc(C)c1Nc1c(-c2cccs2)nc2ncccn12,-10%,?,·,-7%,·,-28%[59 µM],·,·,·,
O=S(=O)(c1ccc(O)c2ncccc12)N1CCCCC1,·,·,·,·,·,·,18µM*,18µM*,-36%,
CCOC(=O)c1n[nH]n(-c2cc(Cl)cc(Cl)c2)c1=O,7%,12%,21,43%,-5,3%,·,·,·,
Oc1ccc(/C=C/c2ccccc2F)c2cccnc12,?,·,·,·,·,·,11µM*,5.8µM*,-18%,JMJD2E MS inh=37*
CCC(=O)NC(c1cc(Cl)c2cccnc2c1O)C1CC1 (stereo not given),79µM*,32µM*,·,52%,·,19%[12.7 µM],32µM*,·,·,12-hLO 8HQ R1=1.6µM*
COc1ccc(Nc2cc(O)c3ncccc3c2)cc1,·,28µM*,·,·,·,17%[12.7 µM],11µM*,9.1µM*,-36%,JMJD2E MS inh=22*
Oc1ccc(CNc2ccc(C(F)(F)F)cc2F)c2cccnc12,50µM*,·,·,·,·,·,2.2µM*,2.2µM*,-18%,JMJD2E MS inh=20*
O=S(=O)(Nc1ccccc1F)c1ccc(O)c2ncccc12,·,·,·,·,·,·,29µM*,13µM*,-36%,
Oc1cc(NCc2ccc(Cl)cc2)cc2cccnc12,-10%,-2%,·,57%,·,-5%[12.7 µM],15%,20%,-18%,JMJD2E MS inh=?
CCC(=O)NC(c1ccc(C)cc1)c1ccc2cccnc2c1O (stereo not given),79µM*,22µM*,-90*,51%,-89*,20%,13µM*,13µM*,-18%,12-hLO 8HQ R1=i
Cc1cccc(N2CCN(C(=O)c3ccc4c(c3)NC(=O)C(CSCc3cccc(F)c3)N4)CC2C)c1 (stereo not given),?,-16%,1,?,-3,·,·,·,·,
Cc1ccc(S(=O)(=O)N(C)C[C@@H]2Oc3ccc(NC(=O)CCC(F)(F)F)cc3CC(=O)N([C@@H](C)CO)C[C@@H]2C)cc1,-28%,·,0,52%,9,·,·,·,·,
Oc1cccc2cc(NCc3ccccc3F)cnc12,·,·,·,·,·,·,32µM*,20µM*,-9%,
Cc1cnc2c(O)cccc2c1,·,·,·,·,·,·,?,?,0%,
Oc1cc(Nc2ccncc2)cc2cccnc12,20µM*,4µM*,·,41%,·,-27%[12.7 µM],25µM*,25µM*,-9%,JMJD2E MS inh=20*
COc1ccc(OC(=O)c2nc(SCc3ccccc3F)ncc2Cl)cc1,8%,30%,·,46%,·,42%[59 µM],·,·,·,
Oc1ccc(-c2ccccc2F)c2cccnc12,79µM*,·,·,·,·,·,?,9.1µM*,-27%,JMJD2E MS inh=34*
Cc1c2c(c(O)c3c(O)cccc13)C(=O)O[C@H]2C1C(N(C)C)C(O)=C(C(N)=O)C(=O)[C@H]1O (stereo not given in full),·,·,·,·,·,·,·,·,·,ME-1 growth=-14%
CC1C/C(=C/c2ccncc2)C(=O)/C(=C/c2ccncc2)C1 (stereo not given),-13%,?,6,34%,-1,-5%[59 µM],·,·,·,
COc1ccc(OC)c(-c2c3cc(O)c(=O)cc-3oc3cc(O)c(O)cc23)c1,1.6µM*,2.8µM*,-26,?,?,6.3µM*,·,·,·,ME-1 growth=22µM*
CCC(=O)NC(c1ccc(C)cc1)c1cc([N+](=O)[O-])c2cccnc2c1O (stereo not given),22µM*,4µM*,-87*,-16%,-85*,?,13µM*,13µM*,-27%,12-hLO 8HQ R1=2.3µM*
SMILES,JMJD2A Tudor,BAZ2B block,CtBP-E1A inh,HP1b chromo inh,Six1-Eya2 inh,G9a block,JMJD2E inh-1,JMJD2E inh-2,FDH inh,others
CN(C)C1CCN(Cc2cc(COCc3ccccc3)c3cccnc3c2O)C1 (stereo not given),32µM*,10µM*,·,26%,·,-38%[12.7 µM],11µM*,7.9µM*,-18%,
O=C(O)c1cc2nccc(-c3ccc(F)cc3)n2n1,-10%,?,6,41%,1,?,·,·,·,
Oc1cc(Nc2cccnc2)cc2cccnc12,45µM*,7.9µM*,·,44%,·,-1%[12.7 µM],32µM*,32µM*,-18%,JMJD2E MS inh=30*
COc1ccc(-c2csc(N)n2)cc1,-27%,-11%,-5,4%,-5,?,·,·,·,ME-1 growth=-11%[25.6 µM]
Cc1ccc(S(=O)(=O)O/N=C2\CCCc3ccccc32)cc1,17%,-4%,0,55%,29,18%[12.7 µM],·,·,·,
Oc1cccc2cc(C3CC3)cnc12,·,·,·,·,·,·,20µM*,20µM*,-18%,
Oc1cc(NCCc2cccnc2)cc2cccnc12,40µM*,5.6µM*,·,54%,·,-47%[12.7 µM],32µM*,32µM*,-27%,JMJD2E MS inh=?
CCC(=O)NC(c1cccs1)c1cc(Cl)c2cccnc2c1O (stereo not given),-14%,-5%,·,45%,-89*,-2%,13µM*,13µM*,-18%,12-hLO 8HQ R1=1µM*
CC(=O)Oc1cc2cccc(OC(C)=O)c(=O)c2c(OC(C)=O)c1OC(C)=O,8.9µM*,1.6µM*,-28,?,?,2.8µM*,·,·,·,ME-1 growth=?
COc1ccc(-c2sc3ccccc3c2C#CC2(O)CCCCC2)cc1,-3%,46%,8,51%,1,·,·,·,·,
Oc1ccc(-c2nn[nH]n2)c2cccnc12,14µM*,·,·,·,·,·,2.9µM*,2.6µM*,-18%,JMJD2E MS inh=26*
